Experimental findings from PubChem BioAssay (NCATS) are described below.

Experiment [1] addresses Cytochrome P450 3A4 (Homo sapiens) (UniProt P08684). Kind of experiment: qHTS Assay for Inhibitors and Substrates of Cytochrome P450 3A4 (AID 884; active = well fitted curve in the direction sought with a large enough effect; an effect the other way counts as inactive or inconclusive; note: potency is the fitted concentration of half-maximal effect; nearly all actives have a fitted effect of over 50% in size). The method in brief:
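Luminescent readout of luciferin produced by CYP3A4 (20 nM) dealkylation of Luciferin-PPXE, 25 uM (its KM). NADPH-driven reaction ran 60 min at RT after 10 min compound preincubation; data scaled to 57 uM ketoconazole as 100% inhibition.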

For experiment [2] the target is unchanged. As to the kind of experiment: qHTS Assay for Activators of Cytochrome P450 3A4 (AID 885; active = well fitted curve in the direction sought with a large enough effect; an effect the other way counts as inactive or inconclusive; note: nearly all actives have a fitted effect of over 65% in size). The procedure, abridged: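 Luminescent readout of luciferin formed from 25 uM Luciferin-PPXE (KM level) by 20 nM CYP3A4 in 200 mM KPO4, with 60 min NADPH-driven reaction at room temperature after 10 min compound exposure. Ketoconazole (57 uM) defined 100% inhibition.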

Experiment [3] is described as follows: Confirmation and Secondary Assay for Modulators of Hemoglobin Beta Chain Splicing at IVS2 654 locus (AID 910; active = well fitted curve in the direction sought with a large enough effect; an effect the other way counts as inactive or inconclusive;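 note: HeLa cells stably carrying EGFP split by mutant beta-globin IVS2-654 intron; potency is the fitted concentration of half-maximal effect; potency of activators that raise GFP signal by restoring correct splicing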). The method in brief:
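HeLa cells stably expressing EGFP interrupted by β-globin IVS2-654 intron, seeded overnight in Opti-MEM/2% FCS, then treated 2 days at 37 °C. Restored splicing read as total peak GFP intensity per well by laser scanning cytometry (488 nm excitation, 500–520 nm emission); 500 nM antisense PNA as control.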

The nature of experiment [4]: qHTS for Inhibitors of the Functional Ribonucleoprotein Complex (vRNP) of Lassa (LASV) Arenavirus: Viability assay - alamar blue signal for LASV Primary Screen (AID 1347083; calls by dose curve; tested in HEK293 reporter line; note: nearly all actives have a fitted effect of over 80% in size; note: potency is the fitted concentration of half-maximal effect). Background: Quantitative high-throughput screening tests each substance at several concentrations.
A short description of experiment [5]: qHTS for Inhibitors of the Functional Ribonucleoprotein Complex (vRNP) of Lymphocytic Choriomeningitis Arenaviruses (LCMV): Viability assay - alamar blue signal for LCMV Primary Screen (AID 1347085; calls by dose curve; tested in HEK293 reporter line; note: nearly all actives have a fitted effect of over 80% in size; note: potency is the fitted concentration of half-maximal effect).
The target of experiment [6] is Nucleoprotein (Lymphocytic choriomeningitis virus (strain Armstrong)) (UniProt P09992). Kind of experiment: qHTS for Inhibitors of the Functional Ribonucleoprotein Complex (vRNP) of Lymphocytic Choriomeningitis Arenaviruses (LCMV): LCMV Primary Screen - GLuc reporter signal (AID 1347086). For activity change, negative = inhibition: % is set by controls: 0 for no effect and ±100 for the full control effect. Note: nearly all actives have a fitted effect of over 70% in size. Note: potency is the fitted concentration of half-maximal effect.
Chain of Nucleoprotein (Lymphocytic choriomeningitis virus (strain Armstrong)) (P09992 whole entry, looked up): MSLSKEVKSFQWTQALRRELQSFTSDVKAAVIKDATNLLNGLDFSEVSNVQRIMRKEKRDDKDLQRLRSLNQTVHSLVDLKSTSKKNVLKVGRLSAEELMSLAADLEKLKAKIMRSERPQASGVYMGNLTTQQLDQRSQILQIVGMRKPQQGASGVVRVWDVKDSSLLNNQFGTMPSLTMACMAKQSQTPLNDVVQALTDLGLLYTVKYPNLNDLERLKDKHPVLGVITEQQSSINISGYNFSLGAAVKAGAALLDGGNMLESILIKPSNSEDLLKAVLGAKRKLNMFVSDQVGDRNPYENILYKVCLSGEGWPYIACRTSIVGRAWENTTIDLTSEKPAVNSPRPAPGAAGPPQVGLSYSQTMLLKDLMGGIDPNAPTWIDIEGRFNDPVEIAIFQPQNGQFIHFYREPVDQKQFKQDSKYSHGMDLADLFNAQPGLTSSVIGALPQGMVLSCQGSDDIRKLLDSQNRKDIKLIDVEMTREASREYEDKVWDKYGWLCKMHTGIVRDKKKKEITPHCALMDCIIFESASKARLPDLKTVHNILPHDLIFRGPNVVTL
Experiment [7] is described as follows: Primary qHTS to identify inhibitors of SARS-CoV-2 cell entry (AID 1645846). Note: nearly all actives have a fitted effect of over 45% in size. To be noted: activity change, negative = inhibition: at 57.1 µM (top of the series) unless noted. The procedure, abridged: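 Luminescence readout (Bright-Glo luciferase) 48 h after pseudoparticle addition. HEK293-ACE2 cells, 1500/well; compound pre-incubation 1 h; Normalized to spike PP and bald PP.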

Experiment [8] is described as follows: Confirmatory qHTS for VERO E6 Cytotoxicity Assay: Counterscreen for SARS-CoV-2 CPE Assay (AID 1508605). Note: % is set by controls: 0 for no effect and ±100 for the full control effect; nearly all actives have a fitted effect of over 60% in size.
Experiment [9] is described as follows: Cytotoxicity counterscreen for inhibitors of SARS-CoV-2 cell entry (AID 1645845). Note: nearly all actives have a fitted effect of over 50% in size. Note: potency is the fitted concentration of half-maximal effect. The method in brief: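 Counterscreen run in the same HEK293-ACE2 line as the pseudotyped-particle entry assay, without particles. Viability after 48 h at 37 C was read as ATP luminescence, scaled between cell-containing and cell-free wells.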
(The purpose of a counterscreen is to sort out artefacts and off-target activity.)

A short description of experiment [10]: Validation screen for inhibitors of Lassa infection (AID 463096). For activity change, negative = inhibition: % is set by controls: 0 for no effect and ±100 for the full control effect. Note: potency is the fitted concentration of half-maximal effect.
Experiment [11] is described as follows: Inducers of the Endoplasmic Reticulum Stress Response (ERSR) in human glioma: Validation (AID 504836; active = well fitted curve in the direction sought with a large enough effect; an effect the other way counts as inactive or inconclusive; note: 0% is about no effect). The method in brief: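 Stably transfected U87-MG glioma cells carrying a GRP78-based luciferase sensor; 16 h compound incubation. Luminescence end-point read 10 min after Bright-Glo addition at room temperature.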
Experiment [12] is described as follows: Confirmatory qHTS to identify inhibitors of SARS-CoV-2 cell entry (AID 1645844). Note: potency is the fitted concentration of half-maximal effect; nearly all actives have a fitted effect of over 45% in size. The procedure, abridged:
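HEK293-ACE2, overnight seeding; cpd 1 h, 37C/5% CO2; + SARS-CoV-2-S MLV PP (Wuhan-Hu-1, ΔC19); 48 h; Bright-Glo luminescence. Data normalised to S PP and bald PP wells.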

Experiment [13] can be described thus: VSVG counterscreen qHTS to identify inhibitors of SARS-CoV-2 cell entry (AID 1645847). Note: potency is the fitted concentration of half-maximal effect; nearly all actives have a fitted effect of over 65% in size. The procedure, abridged:
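HEK293-ACE2 cells (Expi293F stably expressing human ACE2) were pretreated with compound for 1 h at 37 °C, then infected with MLV-based VSV-G pseudotyped particles for 48 h. Luciferase luminescence was normalized to VSV-G PP and bald PP wells.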

Experiment [14] has as its target Alpha-galactosidase (Coffea arabica) (UniProt Q42656). Kind of experiment: Counterscreen for Glucocerebrosidase Inhibitors: qHTS Assay for Coffee Bean alpha-Galactosidase at pH 4.5 (AID 957; active = well fitted curve in the direction sought with a large enough effect; an effect the other way counts as inactive or inconclusive;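 note: plate controls were enzyme alone for no effect and no enzyme for full effect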). The method in brief: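 Fluorogenic qHTS at pH 4.5 (citrate buffer with Tween-20): 2 nM enzyme, 80 uM 4-MU-alpha-galactoside substrate, compound titrated 0.7 nM to 77 uM, 20 min room temperature. Glycine/NaOH stop; 4-MU read Ex 365/Em 440; Hill-equation AC50 against no-enzyme and enzyme controls.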

Experiment [15] shares this target. As to the kind of experiment: Counterscreen for Glucocerebrosidase Inhibitors: qHTS Assay for Coffee Bean alpha-Galactosidase at pH 5.9 (AID 998; active = well fitted curve in the direction sought with a large enough effect; an effect the other way counts as inactive or inconclusive;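 note: plate controls were uninhibited enzyme for no effect and no-enzyme basal signal for full effect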). The method in brief: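 Enzyme 2 nM + cpd (0.7 nM–77 uM titration) + 4-MU-alpha-Gal 80 uM, pH 5.9 citrate/Tween-20, RT 20 min, NaOH/glycine stop pH 10, fluor 365/440. Normalized to no-enzyme and full-activity controls; Hill-fit AC50.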

Molecules are shown by their SMILES. Records with an inconclusive call do not appear. The source made the active and inactive calls. Unless noted, calls come from the whole dose curve.

Chain of Cytochrome P450 3A4 (Homo sapiens) (P08684 whole entry, looked up): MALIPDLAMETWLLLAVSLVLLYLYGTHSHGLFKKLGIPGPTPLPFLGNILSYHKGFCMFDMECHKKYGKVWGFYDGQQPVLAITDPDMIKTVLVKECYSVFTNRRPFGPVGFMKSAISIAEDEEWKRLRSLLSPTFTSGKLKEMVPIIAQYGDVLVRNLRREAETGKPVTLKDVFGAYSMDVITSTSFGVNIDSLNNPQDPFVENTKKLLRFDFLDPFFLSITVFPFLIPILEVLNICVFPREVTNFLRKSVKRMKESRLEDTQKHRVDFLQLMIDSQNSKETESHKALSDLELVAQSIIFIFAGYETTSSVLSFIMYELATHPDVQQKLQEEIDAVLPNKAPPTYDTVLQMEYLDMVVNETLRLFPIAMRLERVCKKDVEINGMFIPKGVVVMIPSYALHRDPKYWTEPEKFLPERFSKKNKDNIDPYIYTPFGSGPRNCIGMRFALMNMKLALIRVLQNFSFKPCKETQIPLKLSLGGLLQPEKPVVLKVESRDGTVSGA
Chain of Alpha-galactosidase (Coffea arabica) (Q42656 whole entry, looked up): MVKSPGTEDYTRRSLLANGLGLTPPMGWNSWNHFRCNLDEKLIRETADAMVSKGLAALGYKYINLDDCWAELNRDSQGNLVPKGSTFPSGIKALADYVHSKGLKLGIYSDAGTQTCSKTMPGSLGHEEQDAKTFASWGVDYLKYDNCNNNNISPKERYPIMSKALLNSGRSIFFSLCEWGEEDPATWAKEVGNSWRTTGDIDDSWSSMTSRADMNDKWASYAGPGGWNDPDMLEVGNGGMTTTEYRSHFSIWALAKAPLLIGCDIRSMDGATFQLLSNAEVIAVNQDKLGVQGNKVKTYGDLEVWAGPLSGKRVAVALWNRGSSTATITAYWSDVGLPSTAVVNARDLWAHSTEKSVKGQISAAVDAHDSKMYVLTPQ

For `CC[C@@]1(O)C(=O)OCc2c1cc1n(c2=O)Cc2cc3cc(O)ccc3nc2-1`, the Potency in experiment [1] was 12.6 µM (active); in experiment [3], 12.6 µM (active); in [4] it was 0.685 µM (active); in [5], 968 nM (active); in experiment [6], 1.37 µM (active). Also, in experiment [2], the Potency entry is “inactive”. For the same compound, the activity change, negative = inhibition in experiment [7] is -96.4%.

Take `NC(=O)c1cccc(-c2cc(Nc3ccc(OC(F)(F)F)cc3)ncn2)c1`: the Potency entry in experiment [4], in [5], in experiment [6] and in [8] was “inactive” each time. Besides, the Potency in [9] is 22.4 µM (active).

For `CCOc1cc2ncc(C#N)c(Nc3ccc(OCc4ccccn4)c(Cl)c3)c2cc1NC(=O)C=CCN(C)C`, the Potency in experiment [4] is 1.37 µM (active); in [5], 769 nM (active); in [6], 1.53 µM (active).

Take `COc1cc(-c2nn(C3CCC(N4CCN(C(C)=O)CC4)CC3)c3ncnc(N)c23)ccc1NC(=O)c1cc2ccccc2n1C` (centres undefined): the Potency in experiment [4] is 0.863 µM (active); in experiment [5] it was 968 nM (active); in experiment [6] it was 0.685 µM (active). In experiment [9], the Potency result was “inactive”.

On to `N#CC(=C(\N)Sc1ccccc1N)/C(C#N)=C(/N)Sc1ccccc1N`, for which the Potency in experiment [10] is 794 nM (active). Also, the result in experiment [11] was inactive. In addition, the Potency entry in [4], in [5] and in experiment [6] was “inactive” in each case.

`O=C(Nc1ncc(-c2cc(C(F)F)nn2-c2c(Cl)cccc2Cl)s1)C1CC1`: the Potency is 0.968 µM (active) in experiment [4]; 1090 nM (active) in [5]; 3.85 µM (active) in [6]; 541 nM (active) in experiment [12]; 1.36 µM (active) in [13].

Consider `CN[C@H]1CCc2cc(OC)c(OC)c(OC)c2-c2ccc(OC)c(=O)cc21`, for which the Potency entry in experiment [4] and in experiment [9] was “inactive” in each case. For the same compound, the Potency in experiment [5] was 5.4 nM (active); in [6], 0.0172 µM (active); in [12], 38.3 nM (active); in experiment [13], 0.171 µM (active). In experiment [7], the activity change, negative = inhibition was -76.7%.

Consider `Cn1cc(C=CC(=O)c2cccc(F)c2)cc1C=CC(=O)NO`, for which the Potency in experiment [4] was 17.2 µM (active); in experiment [5] it was 17200 nM (active); in [6], 13.7 µM (active).

Regarding `COc1cc2cc(c1Cl)N(C)C(=O)CC(OC(=O)C(C)N(C)C(C)=O)C1(C)OC1C(C)C1CC(O)(NC(=O)O1)C(OC)C=CC=C(C)C2` (centres undefined), the Potency entry in experiment [4], in experiment [5] and in [6] was “inactive” each time.

For the compound `O=c1cc(N2CCOCC2)oc2c(-c3ccccc3)cccc12`, the compound was classed as inactive in [14], in experiment [15] and in experiment [11]. Also, the Potency entry in experiment [10], in [5], in experiment [6] and in experiment [9] was “inactive” in each case. Further, the Potency in experiment [4] was 15.3 µM (active). Moreover, the activity change, negative = inhibition in experiment [7] was -24.5%.

For `Cc1nc(NC(=O)N2CCC[C@@H]2C(N)=O)sc1-c1ccnc(C(C)(C)C(F)(F)F)c1`, the Potency in experiment [4] is 10.9 µM (active). In addition, the Potency entry in [5] and in experiment [6] was “inactive” throughout.
